Bioassay records (PubChem)
CDC25B CDK2 inh: human CDC25B-CDK2/CyclinA binding inhibition; P30305+P24941; HTRF CDC25B-CDK2/CyclinA binding, anti-His/anti-Flag; active compounds read high; z-score (no concentration beside the values); 94,000 compounds, 0.72% hits; AID 1259370; in the data active = z-score above about 3.2
TAR Tat displ: HIV-1 TAR-Tat binding disruption | HIV-1 TAR RNA, Tat peptide displacement FRET; active compounds read high | z-score (concentration not given with the values) | 100,000 compounds, 0.6% hits | AID 1259389; active = z-score of 3 or more in at least 2 runs
Hits are given with their value. Only some compounds are listed: those with a hit (about 0.93% of all), similar ones and a draw of the others.

Results for O=C(O)CCSc1nnc(-c2ccc(Cl)cc2)o1 ?
CDC25B CDK2 inh: inactive; TAR Tat displ: inactive

How did CCOC(=O)c1cc(-c2ccc(S(=O)(=O)Nc3ccc(F)cc3F)s2)on1 do in these assays?
TAR Tat displ: inactive

How did COc1ccc(-c2noc(N3CCN(c4ccc(F)cc4)CC3)n2)cc1OC do in these assays?
TAR Tat displ: inactive

How did Oc1cc(O)cc(/C=C/c2ccc(O)c(O)c2)c1 do in these assays?
CDC25B CDK2 inh: inactive; TAR Tat displ: 36.8

What do the screens show for `CN(C)c1ccc(C(CNS(=O)(=O)c2ccc(F)cc2F)N2CCOCC2)cc1` (configuration not stated)?
TAR Tat displ: inactive

How did Cc1cccc(NC(=O)Cn2ncc3c2-c2ccccc2OC3)n1 do in these assays?
CDC25B CDK2 inh: inactive; TAR Tat displ: inactive

Results for Brc1cccc(C2Nc3cccc4cccc(c34)N2)c1 ?
CDC25B CDK2 inh: inactive; TAR Tat displ: inactive

How did N#CC1=C2SCN(CCc3ccccc3)CN2C(=O)CC1c1ccc(F)cc1 (configuration not stated) do in these assays?
CDC25B CDK2 inh: inactive; TAR Tat displ: inactive

Results for Cc1ccc2nc(SCc3cn4c(C)cccc4n3)[nH]c2c1 ?
CDC25B CDK2 inh: inactive

How did O=C(O)c1cc(Br)cc(C(=O)O)c1Cl do in these assays?
CDC25B CDK2 inh: inactive; TAR Tat displ: inactive

Results for Cc1nc2cc(NCc3ccncc3)ccc2n1C ?
CDC25B CDK2 inh: 14; TAR Tat displ: inactive

Results for CCOC(=O)N1CCN(c2cc(NCC(=O)O)c3c4c(onc24)-c2ccccc2C3=O)CC1 ?
CDC25B CDK2 inh: 3.17; TAR Tat displ: inactive

Results for CC(c1ccccc1)N1CSC2=C(C#N)C(c3ccc(F)cc3)CC(=O)N2C1 (configuration not stated) ?
CDC25B CDK2 inh: inactive; TAR Tat displ: inactive

What do the screens show for `CCCOC(=O)C(C)Oc1ccc2c(=O)c(Oc3ccccc3Cl)coc2c1` (configuration not stated)?
CDC25B CDK2 inh: inactive

Results for Cc1cc(O)c2c(c1O)C(=O)c1c(O)cc(C)c(O)c1C2=O ?
TAR Tat displ: inactive

What do the screens show for `N#CC1=C2SCN(Cc3ccco3)CN2C(=O)CC1c1ccc(OCc2ccc(Cl)cc2)cc1` (configuration not stated)?
CDC25B CDK2 inh: inactive; TAR Tat displ: inactive

Results for O=c1cc(CSc2ccc(Cl)cc2)[nH]c2[nH]n(-c3ccccc3)c(=O)c12 ?
CDC25B CDK2 inh: inactive; TAR Tat displ: 4.6

How did COc1ccc(C2CC(=O)N3CN(Cc4ccccc4)CSC3=C2C#N)c(OC)c1 (configuration not stated) do in these assays?
CDC25B CDK2 inh: 4.54; TAR Tat displ: inactive

How did O=C(O)/C=C/c1ccc(O)c(O)c1 do in these assays?
CDC25B CDK2 inh: inactive; TAR Tat displ: inactive

Results for O=C1Nc2c(C(=O)O)cccc2C1=O ?
CDC25B CDK2 inh: inactive; TAR Tat displ: 21.4

How did Cc1ccc(C)n1-c1ccc(Br)cc1C(=O)O do in these assays?
CDC25B CDK2 inh: inactive; TAR Tat displ: 19

Results for CC(C)CC(=O)Nc1ccc2c(c1)C(=O)N(C)C1=NCCN12 ?
TAR Tat displ: inactive

Results for NS(=O)(=O)c1ccc(Nc2cc(-c3ccco3)cs2)cc1 ?
CDC25B CDK2 inh: 17

What do the screens show for `CCCCC1(C)OC(=O)C(=Cc2cc3c(cc2[N+](=O)[O-])OCO3)C(=O)O1` (configuration not stated)?
CDC25B CDK2 inh: 20

What do the screens show for `CCc1ccc(C2CC(=O)Nc3cc4c(cc32)OCCO4)cc1` (configuration not stated)?
CDC25B CDK2 inh: 4.4; TAR Tat displ: inactive

How did CCCN1C(=O)C2(/C(=C(/O)c3ccc(C)c(F)c3)C(=O)C(=O)N2CC2CCCO2)c2ccccc21 (configuration not stated) do in these assays?
CDC25B CDK2 inh: inactive; TAR Tat displ: inactive

What do the screens show for `CC1(C)OC(=O)C(=Cc2ccc(OCc3ccc(F)cc3)c([N+](=O)[O-])c2)C(=O)O1`?
CDC25B CDK2 inh: inactive

Results for COc1ccc(Br)cc1C1CC(=O)N2CN(Cc3ccccc3)CSC2=C1C#N (configuration not stated) ?
CDC25B CDK2 inh: 3.18; TAR Tat displ: inactive

How did COc1ccc(C2CC(=O)N3CN(Cc4ccco4)CSC3=C2C#N)cc1OC (configuration not stated) do in these assays?
CDC25B CDK2 inh: 5.5; TAR Tat displ: inactive

What do the screens show for `Cc1ccc(-c2cc3c4c(C)n(C5CCCCC5)c(C)c4c(C)nn3c2)o1`?
CDC25B CDK2 inh: inactive; TAR Tat displ: 16.6

How did CCNC(=O)N1c2c(C)cc(C)cc2C(C)=CC1(C)C do in these assays?
CDC25B CDK2 inh: inactive; TAR Tat displ: inactive

How did CC(C)(C)C1CCc2c(sc(NC(=O)c3ccco3)c2C(=O)N2CCCC2)C1 (configuration not stated) do in these assays?
CDC25B CDK2 inh: inactive; TAR Tat displ: inactive

What do the screens show for `CC(C)OC(=O)c1ccc2[nH]c3c(c2c1)CCCC3`?
CDC25B CDK2 inh: 18.3; TAR Tat displ: inactive

What do the screens show for `O=C(Nc1nn2c(-c3ccccc3)nnc2s1)c1ccco1`?
CDC25B CDK2 inh: inactive; TAR Tat displ: 17

How did Cn1ccnc1SCC(=O)NC1Cc2ccccc2C1 do in these assays?
CDC25B CDK2 inh: inactive

How did Cn1cc(NC(=O)Nc2ccc(F)cc2)c2ccccc2c1=O do in these assays?
TAR Tat displ: inactive

What do the screens show for `CCOC(=O)N1CCN(c2cc(NCCCC(=O)O)c3c4c(onc24)-c2ccccc2C3=O)CC1`?
CDC25B CDK2 inh: inactive; TAR Tat displ: inactive

What do the screens show for `Cc1occc1-c1nnc(SCC(=O)c2ccc(Cl)cc2)o1`?
CDC25B CDK2 inh: inactive; TAR Tat displ: inactive

Results for Fc1ccc(-c2noc3ncnc(N4CCN(c5ccccc5)CC4)c23)cc1 ?
TAR Tat displ: inactive

What do the screens show for `COC(=O)C1=C(C)Nc2nc3ccccc3n2C1c1ccc(C)cc1` (configuration not stated)?
CDC25B CDK2 inh: inactive; TAR Tat displ: inactive

How did CC(=O)Oc1ccc(C(c2ccc(OC(C)=O)cc2)c2ccccn2)cc1 do in these assays?
TAR Tat displ: inactive

How did Nc1nnc(SCC(=O)N2CCCCC2)s1 do in these assays?
CDC25B CDK2 inh: inactive

How did CN(C)c1ccc(C(=O)NCCCCCC(=O)NO)cc1 do in these assays?
TAR Tat displ: 10

How did Cc1ccc(N2C3=C(C(=O)CC(C)(C)C3)C(c3cn(C)nc3C)C3=C2CC(C)(C)CC3=O)cc1 do in these assays?
CDC25B CDK2 inh: inactive; TAR Tat displ: inactive

How did N#C/C(=C/c1ccccc1N1CCN(Cc2ccccc2)CC1)S(=O)(=O)c1ccccc1 do in these assays?
CDC25B CDK2 inh: inactive

What do the screens show for `CC(C)(C)NC(=O)c1cccc(N2C(=O)c3cccc([N+](=O)[O-])c3C2=O)c1`?
CDC25B CDK2 inh: inactive

What do the screens show for `O=C(CSc1ccsc1[N+](=O)[O-])Nc1cc(F)ccc1F`?
CDC25B CDK2 inh: inactive; TAR Tat displ: inactive

Results for Cc1ccc(C2CC(=O)N3CN(Cc4cccnc4)CSC3=C2C#N)cc1 (configuration not stated) ?
CDC25B CDK2 inh: 5.2; TAR Tat displ: inactive

Results for C(=C\c1ccc2c(c1)OCO2)/C1=NN(c2ccccc2)C(c2ccc3c(c2)OCO3)C1 (configuration not stated) ?
CDC25B CDK2 inh: 16; TAR Tat displ: inactive

Results for COc1ccccc1Nc1nc(C)c([N+](=O)[O-])c(Nc2ccccc2)n1 ?
CDC25B CDK2 inh: inactive; TAR Tat displ: inactive

How did O=C(O)CNC(=O)C(CS)Cc1ccccc1 (configuration not stated) do in these assays?
CDC25B CDK2 inh: inactive; TAR Tat displ: inactive

What do the screens show for `c1ccc(-c2cc(N3CCOCC3)n[nH]2)cc1`?
CDC25B CDK2 inh: inactive; TAR Tat displ: inactive
